Hits are enriched below; roughly 11% of the tested compounds scored in any of these assays.
AmpC no deterg – inhibitors of E. coli AmpC beta-lactamase without detergent; Potency, µM (series often up to 57.1 µM), actives largely listed as inhibitors; actives 0.52% (n = 330,000); AmpC nitrocefin hydrolysis, absorbance 480 nm, 0.0001% Triton; note: nearly all actives have a fitted effect of over 20% in size
Target sequence (P00811 whole entry, looked up): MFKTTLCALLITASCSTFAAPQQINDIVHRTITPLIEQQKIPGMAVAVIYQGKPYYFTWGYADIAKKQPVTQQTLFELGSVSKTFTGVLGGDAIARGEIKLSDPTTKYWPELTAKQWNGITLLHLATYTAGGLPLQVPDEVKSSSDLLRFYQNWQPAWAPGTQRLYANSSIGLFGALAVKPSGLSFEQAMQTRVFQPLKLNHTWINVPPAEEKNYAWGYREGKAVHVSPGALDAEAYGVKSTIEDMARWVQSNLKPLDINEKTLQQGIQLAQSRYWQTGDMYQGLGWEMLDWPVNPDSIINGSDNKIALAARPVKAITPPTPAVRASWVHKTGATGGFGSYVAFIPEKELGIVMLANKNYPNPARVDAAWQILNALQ
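AmpC (5.3 nM in the dispensed reagent) in 20 mM phosphate pH 7.0 with 0.01% (detergent screen) or 0.0001% Triton X-100 was preincubated with compounds for 15 min at room temperature. Nitrocefin was then added from an 800 uM solution, and hydrolysis was followed at 480 nm.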
HCV inh – inhibitors of hepatitis C virus infection | Huh7.5.1 HCVcc-Cre infection, luciferase reporter, 44 h | Potency, µM (doses to about 41.8 µM), hits mostly inhibitors | actives 3.4% (n = 340,000) | AID 651820
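Cells seeded at 1,000/well and cultured 4 h, then compounds added followed by HCVcc-Cre virus (~0.5 moi). After 44 h further culture, luciferase substrate was added, plates held 15 min at room temperature, and luminescence read for 15 sec.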
Pf growth 48h – inhibits P. falciparum growth in the first generation, 48 h; P. falciparum luciferase growth in erythrocytes, 48 h; Potency, µM (series often up to 28.7 µM), most hits filed as inhibitors; actives 5.9% (n = 310,000); AID 504832
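Luciferase-expressing parasites in RBCs, 2% Hct / 0.1% parasitemia final; RPMI 1640 + 0.5% Albumax; 37 C, 5% CO2, one generation; luminescence read-out, lower signal = inhibition.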
AmpC inh detg – AmpC beta-lactamase inhibition with detergent present; P00811; AmpC hydrolysis of nitrocefin, absorbance 480 nm, 0.01% Triton; Potency, µM (top dose mostly 114 µM), most hits filed as inhibitors; actives 0.041% (n = 370,000); AID 485294; note: nearly all actives have a fitted effect of over 25% in size
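AmpC (5.3 nM in the dispensed reagent) in 20 mM phosphate pH 7.0 with 0.01% (detergent screen) or 0.0001% Triton X-100 was preincubated with compounds for 15 min at room temperature. Nitrocefin was then added from an 800 uM solution, and hydrolysis was followed at 480 nm.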
AMA1-RON2 inh – inhibitors of Plasmodium falciparum AMA1-RON2 interaction; AID 720542; AlphaScreen AMA1-biotinylated RON2 peptide binding; actives 0.2% (n = 360,000); Potency, µM (titrated, usually from 58.2 µM), actives largely listed as inhibitors; note: nearly all actives have a fitted effect of over 45% in size
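AMA1 (3D7) with his tag at 25 nM final met compounds first, then biotinylated RON2 peptide at 25 nM; detection used donor plus acceptor beads, 10 µg/mL apiece, read by AlphaScreen after 30 min at room temperature.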
Pf growth 96h – P. falciparum growth inhibition at 96 hours | P. falciparum luciferase reporter growth, 96 h | Potency, µM (highest dose often 28.7 µM), hits mostly inhibitors | actives 6.9% (n = 320,000)
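Cell-based qHTS: luciferase-tagged P. falciparum in erythrocytes (2% hematocrit, 0.05% parasitemia final) incubated with compounds for 96 hours, 37 C, 5% CO2; luciferase detection reagent then added and luminescence measured.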
A number is an active result; n = inactive; u = inconclusive; x = no result given; [ ] = another dose, or the depositor's remark. Calls come from the whole dose curve; as a rule, active = well fitted curve in the direction sought with a large enough effect; inconclusive = small, poorly fitted or top-dose-only effect, or another doubt; inactive = no such curve, though single readings can be large; an effect the other way counts as inactive or inconclusive.

SMILES | AmpC no deterg | HCV inh | Pf growth 48h | AmpC inh detg | AMA1-RON2 inh | Pf growth 96h
O=C1C(=O)N(C2CCNCC2)CCN1Cc1ccccc1 | x | x | x | n | x | x
COc1cc(Cl)c(C)cc1NC(=O)CSc1ccc(C)cc1 | n | u | n | n | n | n
Cc1cccc(CC(=O)Nc2ccc(C(=O)N3CCOCC3)cc2)c1 | n | x | n | u | n | 2.33µM
COc1ccc(Br)cc1CN1C(=O)c2ccccc2C1C(=O)NC1CCCCCC1 (configuration not stated) | x | x | x | n | x | x
O=C(NCCN1CCN(c2cccc(Cl)c2)CC1)c1ccc(CSc2nc3ccncc3[nH]2)cc1 | n | u | 1.7µM | n | u | u
O=C(Nc1cccc(C(F)(F)F)c1)c1cccn(Cc2ccc3c(c2)OC(F)(F)O3)c1=O | n | n | n | n | n | n
COCCn1c(-c2ccc(Br)cc2)nc2oc3cc(OC)ccc3c(=O)c2c1=O | n | n | 8.3µM | n | n | u
Cc1cc(=O)n2[nH]cc(-c3ccccc3)c2n1 | n | n | n | n | n | 9.28µM
COc1ccc(NC(=O)COc2ccc(N(C)S(=O)(=O)c3ccc(Cl)cc3)cc2)cc1 | n | 11µM | 12µM | n | n | u
CCOc1ccc(N2C(=O)c3cccnc3C2Nc2ccc(C)c(C)c2)cc1 (configuration not stated) | n | n | x | n | n | 4.7µM
Cc1ccc(Oc2ccc(C(=O)NCc3ccncc3)cc2)cc1 | n | 3.2µM | u | u | n | u
COc1ccc(-c2cc(C(F)(F)F)n3nc(C(=O)Nc4ccccc4SC)cc3n2)cc1OC | x | x | x | n | x | x
Cc1ccc2occ(CC(=O)N(Cc3ccc(C(C)C)cc3)C3CCS(=O)(=O)C3)c2c1 (configuration not stated) | x | x | x | n | x | x
CCCCn1c2c(c(=O)n(C)c1=O)C(c1ccc(OC)cc1)N1CCCCCC1=N2 (configuration not stated) | n | n | u | n | n | 7.4µM
CCCCOC(=O)c1ccc(NC(=O)c2c(Cl)ccc(Cl)c2OC)cc1 | n | u | n | n | n | 5.2µM
CC1=C(C(=O)Nc2ccccc2)C(c2ccncc2)n2nnnc2N1 (configuration not stated) | n | n | n | n | n | 0.928µM
CCOC(=O)c1cnc(-n2nc(C)cc2C)nc1Nc1ccc(C)cc1 | n | n | u | n | n | u
N#Cc1cccc(NC(=O)c2cc3c(s2)-c2ccc(Cl)cc2SC3)c1 | x | x | x | n | x | x
COc1ccc(CNc2nc3c(-c4ccc(C)cc4)nnn3c3ccccc23)cc1 | x | x | x | n | x | x
CCCc1ccc(-c2cc(C(=O)N/N=C/c3ccc([N+](=O)[O-])o3)c3ccccc3n2)cc1 | n | 10µM | x | n | n | 1.7µM
CC1(OC(=O)CCc2ccccc2)C(=O)C=C2C=C(c3ccc(C#N)cc3)N(C3CC3)C=C2C1=O (configuration not stated) | n | n | 13µM | n | n | u
COCCCn1c(-c2ccc(Cl)cc2)n[nH]c1=S | n | n | x | n | n | u
CCC(=O)OC1(C(C)=O)CCC2C3CCC4=CC(=O)CCC4(C)C3CCC21C (configuration not stated) | x | n | x | x | n | x
CCOC(=O)c1cnc2c(Cl)c(Cl)ccc2c1Nc1ccc(N(C)C)cc1 | x | x | x | n | x | x
CN(C)S(=O)(=O)c1cc(C(=O)NCCCn2ccc3ccccc32)ccc1Cl | n | n | x | n | n | 4.1µM
CCc1ccc2oc(-c3cc(NC(=O)c4cc([N+](=O)[O-])ccc4N4CCOCC4)ccc3Cl)nc2c1 | x | x | x | n | x | x
CCc1ccc(NC(=O)COc2coc(CN3CCN(c4ccccc4)CC3)cc2=O)cc1 | n | u | 5.22µM | n | n | u
